# Inconclusive results are not listed. Activity calls are given as the source filed them. How the source made its calls: active means hit-call score of the fitted dose curve at least 0.9, where 1 is the maximum; inconclusive means response in the unintended direction; inactive means score below 0.9.
# Read-out: Glyceraldehyde-3-phosphate dehydrogenase (Homo sapiens) (UniProt P04406)
# Assay: CLD_GAPDH_24hr: CellzDirect (CLD) Gene Expression Assay for Baseline Control (Glyceraldehyde 3-phosphate dehydrogenase) at 24 hours (AID 2283692)
# Procedure: CLD_24hr is a cell-based, multiplexed-readout assay that uses hepatocyte, a human liver primary cell, with measurements taken at 24 hours after chemical dosing in a 96-well plate.CLD_GAPDH_24hr is one of 16 assay component(s) measured or calculated from the CLD_24hr assay. It is designed to make measurements of mRNA induction, a form of inducible reporter, as detected with chemiluminescence signals by Quantitative Nuclease Protection Assay (qNPA) technology.Data from the assay component CLD_GAPDH_24hr was analyzed at the endpoint, CLD_GAPDH_24hr, in the positive analysis fitting direction relative to DMSO as the negative control and baseline of activity. Using a type of inducible reporter, gain-of-signal activity can be used to understand changes in the reporter gene as they relate to the gene GAPDH. Furthermore, this assay endpoint can be referred to as a secondary readout, because this assay has produced multiple assay endpoints where this one serves a background control function. To generalize the intended target to other relatable targets, this assay endpoint is annotated to the background measurement intended target family, where subfamily is baseline control.
# Human hepatocyte cultures were treated daily for two consecutive days with fresh dosing solutions containing appropriate concentrations of the 320 ToxCast chemicals (chemical identities were blinded to CellzDirect and other ToxCast collaborators), vehicle control (0.2% DMSO), and positive control inducers as summarized in Table 1. Due to the large number of treatment groups and chemicals examined, the ToxCast chemicals were divided into two groups (spanning two independent cultures of hepatocytes from separate donor preparations (Hu778: ToxCast plates 1 and 2; Hu776: ToxCast plates 3 and 4). Each preparation of human hepatocyte cultures was treated with respective vehicle control, medium only control, set of six positive controls/reference chemicals for the five hepatic receptor pathways, and a subset of eight of the ToxCast chemicals (indoxacarb, pyrithiobac-sodium, norflurazon, cyhalofop-butyl, methomyl, thiram, acetochlor, and propiconazole). These replicate data, coupled with internal replicates designed within the blinded ToxCast chemical library, provided additional data to evaluate interindividual differences between hepatocyte preparations and their potential impact on chemical profiles.Cell morphology and integrity were evaluated using phase-contrast microscopy as an indicator of hepatocyte cell health (Tyson & Green, 1987). Cultures for each treatment group (i.e., media, vehicle [0.2% DMSO], positive control inducers [multiple concentrations], and the ToxCast chemicals [multiple concentrations]) were observed and cell morphology was assessed relative to vehicle control cultures at each harvest time point (0, 6, 24, or 48 h). […] Images were evaluated at the conclusion of the study to assess changes in cell integrity and account for the effects of chemical exposure on uncharacteristic changes in concentration-dependent gene expression profiles. The results from these determinations of apparent cytotoxicity were annotated (yes/no) alongside the corresponding qNPA data for reference.At the conclusion of each treatment period, hepatocyte cultures (96-well) were washed with 1 volume of HBSS, lysed by addition of 25 ul ArrayPlate lysis buffer (HTG, Tucson, AZ), and 70 ul/well of Denaturation Oil, denatured by incubation at 95C for 10 min, and frozen at approximately -70C until analysis by nuclease protection assay (qNPA) (Roberts et al., 2007). For qNPA analysis, cell lysates were thawed at 50C for approximately 30 min, qNPA probes were added, and samples were incubated at 95C for 10 min to begin the detection process by denaturing the target RNA, dissociating the duplexes and secondary structure hybridization. At the conclusion of the hybridization period, S1 nuclease reagent was added to each sample to digest all nonprotected nucleotides at 50C for 60-90 min. […]
# Glyceraldehyde-3-phosphate dehydrogenase (Homo sapiens), sequence (P04406 whole entry, looked up): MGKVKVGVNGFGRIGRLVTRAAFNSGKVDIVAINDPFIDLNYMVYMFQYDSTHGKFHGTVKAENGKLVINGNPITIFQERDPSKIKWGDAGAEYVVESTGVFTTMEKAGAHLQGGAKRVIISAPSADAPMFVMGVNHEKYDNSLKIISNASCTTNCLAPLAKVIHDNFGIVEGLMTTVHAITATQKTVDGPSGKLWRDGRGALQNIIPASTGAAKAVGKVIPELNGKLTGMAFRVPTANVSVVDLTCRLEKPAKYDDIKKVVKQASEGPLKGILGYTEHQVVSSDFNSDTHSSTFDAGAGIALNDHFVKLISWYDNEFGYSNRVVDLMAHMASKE
row,SMILES,outcome
1,Oc1ccc(Cl)cc1Cc1ccccc1,inactive
2,CNC(=O)CSP(=S)(OC)OC,inactive
3,COC(=O)c1ccccc1S(=O)(=O)NC(=O)Nc1nc(C)nc(OC)n1,inactive
4,N#CN,inactive
5,O=C(Nc1ccccc1)Nc1cnns1,inactive
6,O=C(O)C(F)(F)C(F)(F)C(F)(F)C(F)(F)C(F)(F)C(F)(F)C(F)(F)F,inactive
7,CC(C)N(C(=O)COc1nnc(C(F)(F)F)s1)c1ccc(F)cc1,inactive
8,O=C1c2ccccc2C(=O)N1SC(Cl)(Cl)Cl,inactive
9,COC(=O)c1ccccc1CS(=O)(=O)NC(=O)Nc1nc(OC)cc(OC)n1,inactive
10,Cc1[nH]c(=O)n(C(C)(C)C)c(=O)c1Cl,inactive
11,CNC(=O)Oc1ccccc1OC(C)C,inactive
12,CCC(C)(NC(=O)c1cc(Cl)c(C)c(Cl)c1)C(=O)CCl (configuration not stated),inactive
13,CNC(=O)Oc1cccc(N=CN(C)C)c1,inactive
14,CCOc1nc(NC)nc(NC(=O)NS(=O)(=O)c2ccccc2C(=O)OC)n1,inactive
15,C#CCN1C(=O)COc2cc(F)c(N3C(=O)C4=C(CCCC4)C3=O)cc21,inactive
16,[2H]C1([2H])[n+]2ccccc2-c2cccc[n+]2C1([2H])[2H],inactive
17,CN1CSC(=S)N(C)C1,inactive
18,N#Cc1c(Cl)c(Cl)c(Cl)c(C#N)c1Cl,inactive
19,COc1cc(OC)nc(NC(=O)NS(=O)(=O)c2cc(NC=O)ccc2C(=O)N(C)C)n1,inactive
20,Cc1cc(C)nc(NC(=O)NS(=O)(=O)c2ccccc2C(=O)OC2COC2)n1,inactive
21,Oc1cc(Cl)ccc1Oc1ccc(Cl)cc1Cl,inactive
22,O=C(O)COc1ccc(Cl)cc1Cl,inactive
23,OCCOc1ccccc1,inactive
24,O=[N+]([O-])/N=C1\NCCN1Cc1ccc(Cl)nc1,inactive
25,CCOCN(C(=O)CCl)c1c(C)cccc1CC,inactive
26,O=S(=O)(O)C(F)(F)C(F)(F)C(F)(F)C(F)(F)C(F)(F)C(F)(F)C(F)(F)C(F)(F)F,inactive
27,COP(=O)(OC)OC=C(Cl)Cl,inactive

# From PubChem BioAssay (EPA / NIEHS)
